From PubChem
L3MBTL1 inh: qHTS Assay for the Inhibitors of L3MBTL1; Lethal(3)malignant brain tumor-like protein 1 (Homo sapiens), Q9Y468; AlphaScreen L3MBTL1–H3K9me1 peptide binding; Potency, µM (top dose mostly 57.1 µM), without a hit: top-dose activity, negative = inhibition, most hits filed as inhibitors; 230,000 tested, 0.66% active; also: potency is read from the fitted curve at half-maximal effect; % is scaled to controls: 0 for no effect and ±100 for the full control effect; nearly all actives have a fitted effect of over 60% in size
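AlphaScreen assay: L3MBTL1 (50 nM final) was preincubated 30 min at room temperature with biotinylated H3(1-15)K9me1 peptide (75 nM final), then 30 min with library compounds; streptavidin donor and nickel chelate acceptor beads (10 ug/mL final) added, 30 min dark.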
HP1b chromo inh: HTS for Inhibitors of HP1-beta Chromodomain Interactions with Methylated Histone Tails | Chromobox protein homolog 1 (Homo sapiens), P83916 | AlphaScreen HP1-beta / biotin-H3K9me3 peptide binding | Potency, µM (series often up to 114 µM), inactives show top-dose activity change, negative = inhibition, actives largely listed as inhibitors | 390,000 tested, 0.56% active | AID 540317, 2011; also: potency is read from the fitted curve at half-maximal effect; nearly all actives have a fitted effect of over 70% in size
Target sequence (P83916 whole entry, looked up): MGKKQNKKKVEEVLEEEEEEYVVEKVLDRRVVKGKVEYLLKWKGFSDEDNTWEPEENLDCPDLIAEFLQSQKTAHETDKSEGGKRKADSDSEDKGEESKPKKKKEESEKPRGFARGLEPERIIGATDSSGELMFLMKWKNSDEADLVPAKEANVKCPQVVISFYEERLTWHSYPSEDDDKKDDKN
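Compound inhibition of the preformed complex between 50 nM HP1-beta and 50 nM biotinylated H3K9me3 peptide was read by AlphaScreen. Buffer was PBS pH 7.4 with 0.01% Tween-20. Incubations ran 30 min at room temperature, with 10 ug/mL donor/acceptor beads.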
PI5P4K alpha inh: qHTS for Inhibitors of phosphatidylinositol 5-phosphate 4-kinase (PI5P4K) | PI5P4Kalpha enzyme, ADP-Glo luminescence, 60 min; stronger effect = lower value | 330,000 tested, 1.2% active | Phosphatidylinositol 5-phosphate 4-kinase type-2 alpha (Homo sapiens), P48426 | max response, % | AID 652105, 2013; active = max response of -50% or lower; inconclusive = between -30% and -50%; inactive = -30% or higher; also: value at the top dose of about 77 µM; % is scaled to controls: 0 for no effect and ±100 for the full control effect
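Luminescence from ADP-Glo served as readout of PI5P4Kalpha activity in a qHTS format. Reaction: enzyme, substrate, compound, ATP at 5 microM final, 60 min at RT.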
BAZ2B block: qHTS Assay for Inhibitors of BAZ2B; Potency, µM (top dose mostly 114 µM), without a hit: top-dose activity change, negative = inhibition, actives largely listed as inhibitors; Bromodomain adjacent to zinc finger domain protein 2B (Homo sapiens), Q9UIF8; 360,000 tested, 4.4% active; AlphaScreen BAZ2B-H3K14Ac peptide displacement; also: potency is read from the fitted curve at half-maximal effect; % is scaled to controls: 0 for no effect and ±100 for the full control effect; nearly all actives have a fitted effect of over 60% in size
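In this displacement format the biotinylated H3(5-23) peptide acetylated at Lys14 serves as ligand at 50 nM, with BAZ2B at 50 nM in PBS pH 7.4 containing 0.01% Tween-20. Donor and acceptor beads are 10 ug/mL final.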
KDM4E inh: qHTS Assay for Inhibitors of Human Jumonji Domain Containing 2E (JMJD2E); Lysine-specific demethylase 4E (Homo sapiens), B2RXH2; JMJD2E catalytic domain, FDH-coupled NADH fluorescence (FDH is formaldehyde dehydrogenase); Potency, µM (titrated, usually from 57.1 µM), for inactives: at the top dose activity change, negative = inhibition, hits mostly inhibitors; 230,000 tested, 1.6% active; active = well fitted inhibition curve with a large enough effect, not every such curve was filed as active; inconclusive = small, poorly fitted or top-dose-only effect, or another doubt; inactive = no such curve, though single readings can be large or run the other way;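 also: potency is read from the fitted curve at half-maximal effect; 0% = wells with enzyme and -100% = buffer wells without enzyme; nearly all actives have a fitted effect of over 50% in size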
JMJD2A Tudor inh: qHTS Assay for Inhibitors of JMJD2A-Tudor Domain | Lysine-specific demethylase 4A (Homo sapiens), O75164 | AlphaScreen JMJD2A-Tudor / H3K4me3 peptide binding | Potency, µM (series often up to 114 µM), for the others: top-dose activity change, negative = inhibition, actives largely listed as inhibitors | 390,000 tested, 4.4% active; also: potency is read from the fitted curve at half-maximal effect; % is scaled to controls: 0 for no effect and ±100 for the full control effect; nearly all actives have a fitted effect of over 50% in size
* = called active by the depositor; ? = inconclusive; . = no result shown. In the library only some 5.7% were active in any assay of this set; here they are far more common. Unless noted, calls follow the shape of the dose curve; as a rule, active = well fitted inhibition curve with a large enough effect; inconclusive = small, poorly fitted or top-dose-only effect; inactive = no such curve, though single readings can be large or run the other way.

SMILES | L3MBTL1 inh | HP1b chromo inh | PI5P4K alpha inh | BAZ2B block | KDM4E inh | JMJD2A Tudor inh
CCCSc1sc(C(=O)OC)c(-c2cccs2)c1C#N | 74% | 154% | 1 | 91% | -8% | 113%
COc1ccccc1-c1nc(C#N)c(N2CCc3ccccc3C2)o1 | . | ? | . | 10µM* | ? | ?
Cn1cccc1C(=O)C(=O)Nc1cc(Cl)cc(Cl)c1 | -8% | -3% | ? | 4% | 3% | 16µM*
COc1ccc(NC(=O)c2oc3ccccc3c2NC(=O)Cc2cccs2)cc1 | . | 24% | . | -25% | . | -11%
COc1ccc(/C=N/Nc2nnc(Cc3ccc(OC)c(OC)c3)c(=O)[nH]2)cc1OC | -9% | 13% | 15 | ? | 0% | ?
Cc1ccc(Cl)c2c1N[C@@H](c1ccc(C(=O)O)cc1)[C@H]1CC=C[C@@H]21 | . | 5% | . | ? | . | ?
COc1ccc(C=C2OC(=O)C(C(C)=O)=C2O)cc1 | . | . | -54* | . | . | .
CCOCCCn1c(=S)[nH]c2cc(C(=O)N3CCOCC3)ccc2c1=O | 3% | 17% | . | ? | 4% | 22µM*
COCCNC(=S)NNc1ccccc1[N+](=O)[O-] | . | ? | ? | 50µM* | -13% | ?
Oc1ccccc1/C=N/n1cnnc1 | . | 12% | 3 | 9% | 1% | 79µM*
